# Data from PubChem BioAssay (NCI).
# The panel holds about 83,000 compounds, 20% with a hit somewhere; the sample as a whole holds those more often.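 Growth was measured after 48 h exposure to one concentration of compound in 96-well plates. Values under 10 count as active.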 Values without a mark were called inactive. Activity calls are given as the source filed them.
# Tests used:
# Test in all cases: NCI-60 one-dose screen, 48 h (100 = growth as untreated, 0 = no growth, -100 = all killed)
# Details in all cases: 10 µM unless noted
# [1] = test system: NCI-H23 lung
# [2] = test system: NCI-H226 lung
# [3] = test system: NCI-H322M lung
# [4] = test system: HOP-62 NSCLC
# [5] = test system: NCI-H460 lung
# [6] = test system: HOP-92 NSCLC
# [7] = test system: NCI-H522 lung
# [8] = test system: A549/ATCC NSCLC
# [9] = test system: 786-0 renal
# [10] = test system: COLO 205 colon
# [11] = test system: DU-145 prostate
# [12] = test system: K-562 leukemia
# [13] = test system: MALME-3M melanoma
# [14] = test system: MDA-MB-231 breast
# [15] = test system: SF-268 CNS
# [16] = test system: SF-295 CNS
# [17] = test system: SF-539 CNS
# [18] = test system: UACC-257 melanoma
# [19] = test system: RXF 393 renal
# [20] = test system: M14 melanoma
SMILES,growth [1],growth [2],growth [3],growth [4],growth [5],growth [6],growth [7],growth [8],growth [9],growth [10],growth [11],growth [12],growth [13],growth [14],growth [15],growth [16],growth [17],growth [18],growth [19],growth [20]
CN(C)CCn1cc(-c2ccc3c(Nc4ccc(CC(=O)Nc5cccc(F)c5)cc4)ncnc3c2)cn1,-57.2% [30 µM] (active),-36.7% [30 µM] (active),-94.5% [30 µM] (active),-23.2% [30 µM] (active),-74.1% [30 µM] (active),-28.8% [30 µM] (active),-30.5% [30 µM] (active),-41.4% [30 µM] (active),-50.8% [30 µM] (active),-61.8% [30 µM] (active),-95.8% [30 µM] (active),-29.2% [30 µM] (active),-92% [30 µM] (active),-85.7% [30 µM] (active),-61.7% [30 µM] (active),-79.8% [30 µM] (active),-94.2% [30 µM] (active),-59.7% [30 µM] (active),,
CC(=O)Nc1ccc(-c2cc3c(NCc4ccc(F)cc4)ncnc3s2)cc1,77.5%,78.4%,82.7%,58%,77.3%,76%,56.6%,83.9%,82.7%,106%,86.3%,86.8%,59.5%,83%,68%,82.6%,56.6%,86.8%,,
CCCCS(=O)(=O)Oc1ccc(-c2nc(C)c(C(=O)OCC)s2)cc1C=O,84%,87.1%,86.7%,68.4%,58.7%,69.5%,58.3%,101%,74.4%,106%,61.4%,13.7%,75.1%,76.7%,79.3%,67.5%,58%,96.2%,,
COc1cc(-c2ncn(/C=C\c3nnco3)n2)cc(C(F)(F)F)c1,26.6%,-0.243% (active),8.72% (active),39.8%,0.25% (active),61.4%,-11.4% (active),16.7%,5.1% (active),0.0945% (active),18.4%,6.9% (active),2.52% (active),,10.9%,53.6%,6.11% (active),53%,-26.2% (active),
CCCCN(Cc1ccc(C(=O)NO)cc1)C(=O)Nc1ccc(OCCCCCCCCCn2cc(CCCCC(=O)N[C@H](C(=O)N3C[C@H](O)C[C@H]3C(=O)NCc3ccc(-c4scnc4C)cc3)C(C)(C)C)nn2)cc1,33.4%,46.1%,63.7%,39.7%,11.6%,-11.4% (active),19.5%,86.8%,69.8%,36.9%,50.8%,16.2%,23.8%,59.6%,36.2%,92%,32%,60%,,
Nc1c(C(=O)Nc2ccccc2)sc2nc3c(cc12)CCCCCC3,22.5%,27%,29.2%,15.5%,4.61% (active),76.5%,-11.6% (active),15%,10.4%,-17% (active),18.6%,7.92% (active),31.3%,,36.6%,-0.47% (active),-41.8% (active),44.9%,-38.7% (active),
O=C1c2ccccc2C(=O)c2cc(Cn3cc[n+](Cc4ccc5ccccc5c4)c3)ccc21,75.6%,83.3%,91%,107%,94%,47.8%,38.9%,110%,98.8%,58.6%,115%,32.5%,66.5%,81.4%,72.5%,94.9%,84.1%,56.1%,,
C=C1C(=O)O[C@H]2[C@H]1CC/C(COC(=O)/C=C\C(=O)NCc1ccc(Cn3c(=O)sn(-c4ccc(OC)cc4)c3=O)cc1)=C\CC[C@@]1(C)O[C@@H]21,-69.9% (active),-65.9% (active),32.4%,-20.4% (active),-65.5% (active),-65% (active),-45.2% (active),12.6%,-57.9% (active),-45.9% (active),-84% (active),0.146% (active),-92% (active),-89.6% (active),-78.3% (active),55%,-99.3% (active),-62.2% (active),,
Cc1nc(-c2ccccc2)cc2c(O)c(C(=O)N/N=C/c3ccc(N(C)C)cc3)[nH]c(=O)c12,78.1%,107%,90.5%,77.3%,94.9%,32%,72.7%,40.5%,79.2%,109%,75.1%,62.6%,98.2%,71.7%,81.7%,94.1%,69.7%,106%,,
Cc1nc(Nc2ccc(S(=O)(=O)Nc3cc(C)on3)cc2)c2ccccc2n1,107%,99.7%,104%,101%,112%,89%,86.3%,108%,98.3%,116%,112%,99.9%,93.2%,108%,99.5%,95.4%,97.6%,103%,,
COc1ccc(/C(C)=C(\c2ccc(Cl)cc2)c2ccc(OCCN3CCCCC3)cc2)cc1F,48.1%,77%,76.1%,16.8%,7.34% (active),59.6%,65.5%,53%,2.47% (active),5.95% (active),63.3%,1.56% (active),-27.2% (active),49.5%,63.5%,-19.7% (active),4.69% (active),24.6%,,
COc1cccc(/C=C2\COc3ccc(O)cc3C2=O)c1OC,86.6%,95.2%,90.5%,88.4%,67.8%,86.8%,28.7%,105%,86.1%,92.1%,45.1%,5.8% (active),73.9%,85.1%,85%,95.7%,72.2%,83.3%,,
O=C1c2cccc3c(-c4ccc(-c5nc6c7ccccc7c7ccccc7c6[nH]5)cc4)ccc(c23)C(=O)N1CCN1CCNCC1,83.3%,94.9%,75.3%,62.1%,41.2%,86.2%,91.8%,70.7%,52.4%,61.9%,42.5%,-10.2% (active),85.4%,63.3%,104%,101%,73.8%,108%,,
COc1ccc(-c2nc3ncccn3c2/C=C/C(=O)c2cc(OC)c(OC)c(OC)c2)cc1,-19.6% (active),-24.4% (active),16.1%,-12.4% (active),-79.4% (active),-0.213% (active),-44.6% (active),10.2%,-26% (active),,2.9% (active),6.79% (active),61.8%,21.1%,13.4%,-31.5% (active),-87.2% (active),41.2%,-24.4% (active),
CCOC(=O)C1C(=O)C=C(c2cnccn2)CC1c1ccc(OC)c(OC)c1 (stereo not given),95.6%,96.1%,103%,88.3%,114%,58.2%,73.3%,86.6%,83.7%,,105%,81.3%,100%,110%,102%,95.1%,95.7%,81.8%,114%,85.5%
O=C(CC12CC3CC(CC(C3)C1)C2)NCCOCCOCCOCCNC(=O)c1cc2c(o1)C(=O)c1ccccc1C2=O,-47.6% (active),-73.6% (active),-78.7% (active),-49.7% (active),-71.5% (active),27.6%,-45.6% (active),-41.2% (active),-5.36% (active),,-95.6% (active),2.13% (active),-96.3% (active),-0.382% (active),-3.17% (active),-90.1% (active),-90.4% (active),-80.7% (active),-51.3% (active),-76.2% (active)
